Test results as given in PubChem BioAssay AID652058 (Broad Institute, 2013).
The campaign covered roughly 1,200 compounds. About 870 (72%) were called active. About 3% were inconclusive and are not listed. So high a share suggests a set chosen from earlier hits. Not all results are given here. Results with a measured potency or affinity are listed apart. Unmarked numbers belong to inactive results.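 Rule for the calls: active = every test run fits a falling curve whose half-maximal concentration is at most twice the top valid dose; inconclusive = runs disagree, or flat 30 to 70% inhibition, or poor fit; inactive = every run inactive: flat, rising or weaker potency.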

Assay: ZM109 Env clade C HIV-1 fusion inhibitors, dose response, HeLa effector, CEM target cells, luciferase, cherry-pick (AID 652058);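 note: 0% = neutral control wells and -100% = maraviroc 300 nM wells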
Conditions: HeLa Env/CEM cell fusion, 16-24 h; series mostly up to 35 µM; activity change, negative = inhibition: at the top concentration

Compound | activity change, negative = inhibition
O=C(OCCOc1cccc(Cl)c1)c1cc(S(=O)(=O)N2CCCCC2)ccc1N1CCOCC1 | -9.55%
CSc1ncccc1C(=O)OCC(=O)Nc1ccc(C)c(S(=O)(=O)N2CCOCC2)c1 | 20.5%
Nc1ccc(S(=O)(=O)c2ccc(N3CCOCC3)c(N)c2)cc1 | -15.2%
C[C@H]1NC(=O)[C@@]2(C)[C@H](c3ccccc3)[C@H]3COc4ccccc4[C@@H]3N2C1=O | 148%
COc1cc2c(cc1OC)C(=O)N1[C@H]3c4cc(Cl)ccc4OC[C@@H]3[C@H](c3ccccc3)[C@]1(C)C(=O)N2 | -15.7%
COc1ccc(OCC(=O)Nc2cc(-c3nn(C)c(=O)c4ccccc34)ccc2OC)cc1 | 32.8%
COc1ccc(-c2nn(C)c(=O)c3ccccc23)cc1NC(=O)COc1ccccc1 | 33.2% [at 16 µM]
Cc1ccc(-c2ccc3c(c2)O[C@@H](CN(C)C(=O)C2CCCCC2)[C@H](C)CN([C@H](C)CO)S3(=O)=O)cc1 | -97.7%
Cc1ccc(-c2ccc3c(c2)O[C@@H](CN(C)Cc2ccncc2)[C@H](C)CN([C@H](C)CO)S3(=O)=O)cc1 | -87.2%
C[C@H](CO)N1C[C@H](C)[C@H](CN(C)Cc2ccccc2F)Oc2cc(C3=CCCC3)ccc2S1(=O)=O | -114%
Cc1ccc(-c2ccc3c(c2)O[C@H](CN(C)Cc2ccncc2)[C@@H](C)CN([C@@H](C)CO)S3(=O)=O)cc1 | 30.1% [at 16 µM]
O=C(c1cccc(S(=O)(=O)N2CCN(c3ccccc3)CC2)c1)N1CCCC(C(F)(F)F)C1 (stereo not drawn) | -4.76%
Cc1ccccc1S(=O)(=O)NC(=O)C1(C)CCN1C(=O)CCc1ccc(Cl)cc1Cl (stereo not drawn) | 33.3%
N#Cc1ccc(CSc2nnc(COc3ccccc3)n2-c2ccccc2)cc1 | -17.7%
COC(=O)[C@@]1(Cc2ccc(F)cc2)[C@H]2c3cc(C(=O)N(C)C)n(CCO)c3C[C@H]2CN1C(=O)c1ccccc1 | 101%
CC(NC(=O)c1ccccc1NC(=O)CN1CCc2ccccc2C1)c1ccccc1 (stereo not drawn) | -37%
Cc1cccc(N2CCN(C(=O)CCCSc3nc4ccccc4[nH]3)CC2)c1C | -31.6%
Cc1ccc(-n2nnnc2SCn2nnc3ccccc3c2=O)c(C)c1 | 40.8%
O=C(NCc1cccnc1)c1c[nH]c2cc3c(cc2c1=O)OCCO3 | 107%
N#C[C@H]1[C@@H](c2ccccc2/C=C/c2ccccc2)[C@@H](CO)N1S(=O)(=O)c1cccc(F)c1 | 21.6%
Cc1ccc(CSCCNC(=O)c2ccc(Cl)c(S(=O)(=O)N3CCOCC3)c2)cc1 | -30.2%
Cc1nc2sc(C(c3ccco3)N3CCC(Cc4ccccc4)CC3)c(O)n2n1 (stereo not drawn) | 66.1%
C[C@H]1CN([C@@H](C)CO)C(=O)Cc2cc(N(C)C)ccc2O[C@H]1CN(C)CC1CC1 | 35%
